# Only some compounds are listed: those with a hit (about 2.3% of all), similar ones and a draw of the others.
# M1 ag: agonists of human M1 muscarinic receptor. activation, % at 3 µM. hit rate 0.33% among 360,000. P11229. CHO-K1 hM1, Fluo-8 calcium fluorescence, agonist mode; 0% DMSO, 100% acetylcholine EC100. AID 588814;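 active means activation above the run's mean compound activation plus 3 SD, cut at about 16% in these data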;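 further: peak over basal fluorescence ratio within a 140 s kinetic read after compound addition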
# Target sequence (P11229 whole entry, looked up): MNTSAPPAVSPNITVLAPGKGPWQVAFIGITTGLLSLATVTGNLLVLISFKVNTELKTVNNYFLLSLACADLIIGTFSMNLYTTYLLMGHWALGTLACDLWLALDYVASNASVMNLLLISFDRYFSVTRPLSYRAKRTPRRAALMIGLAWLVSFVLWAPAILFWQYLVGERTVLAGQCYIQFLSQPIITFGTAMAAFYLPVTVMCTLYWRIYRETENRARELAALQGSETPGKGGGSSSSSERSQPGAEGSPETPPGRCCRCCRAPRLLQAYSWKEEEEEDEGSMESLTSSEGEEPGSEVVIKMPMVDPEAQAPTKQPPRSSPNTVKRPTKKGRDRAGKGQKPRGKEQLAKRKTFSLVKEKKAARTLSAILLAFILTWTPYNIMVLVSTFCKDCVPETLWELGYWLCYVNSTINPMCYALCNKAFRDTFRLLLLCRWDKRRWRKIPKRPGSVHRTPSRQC
# CHO-K1 Ca PAM: M1 PAM counterscreen hit in parental CHO-K1 cells; ATP EC20, Fluo-8 calcium fluorescence; 0% at ATP EC20, 100% at ATP max; activation, % at 3 µM; hit rate 0.02% among 360,000; AID 602247;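 active means activation above the run cutoff, the mean activation of all test compounds plus 3 SD, cut at about 40% in these data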;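 further: peak over basal fluorescence ratio in a 140 s read after ATP addition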
# CHO-K1 Ca antag: counter-screen for M1 antagonists: effect in parental CHO-K1 cells | ATP-induced calcium, Fluo-8 fluorescence | inhibition, % at 3 µM | hit rate 0.6% among 360,000 | AID 602250;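 active means inhibition above a per-plate cutoff, the plate's mean sample inhibition plus 3 SD, cut at about 24% in these data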
# M1 antag: blocks human M1 muscarinic receptor; CHO-K1 hM1, Fluo-8 calcium fluorescence, ACh EC80 antagonist; inhibition, % at 3 µM; hit rate 1.3% among 360,000;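 active means percent inhibition above its own plate's cutoff, namely the mean of that plate's compound wells plus 3 SD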;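 further: peak over basal fluorescence ratio during 140 s after agonist addition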
# M1 PAM: human CHRM1 positive allosteric modulation | hit rate 0.088% among 360,000 | AID 588819 | activation, % at 3 µM | CHO-K1 hM1, Fluo-8 calcium fluorescence, ACh EC20; 0% = ACh EC20, 100% = maximal ACh; in the data active means activation above about 19%, passing the limit was not always enough
# M1 ag parental: M1 agonist counterscreen hit in parental CHO-K1 cells; Fluo-8 calcium fluorescence; scaled to maximal ATP response, vehicle zero; activation, % at 3 µM; hit rate 0.48% among 360,000; in the data active means activation above about 15%;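 further: untransfected CHO-K1 host cells lacking M1 receptor as counterscreen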
# A number is an active result; - = inactive; . = no result given.
SMILES,M1 ag,CHO-K1 Ca PAM,CHO-K1 Ca antag,M1 antag,M1 PAM,M1 ag parental
O=CNc1cc(-c2ccccc2)cn2c(-c3ccc(F)c(Cl)c3)cnc12,-,-,-,-,-,-
COc1ccc(CNc2ncnc3sccc23)cc1OC,-,-,-,-,-,16
COc1ccc(C2N(c3ccccc3)C(=S)N3CCCN23)cc1 (stereo unspecified),-,-,-,-,-,-
COc1ccc(N2C(=O)CC(N(CCc3ccccc3)C(=O)/C=C/C(=O)O)C2=O)cc1 (stereo unspecified),-,-,-,-,-,-
COc1cc(SC)ccc1C(=O)OCC(=O)NCCNC(=O)COC(=O)c1ccc(SC)cc1OC,-,-,-,-,-,-
Cc1ccc(S(=O)(=O)N2C[C@H]3C(=O)C[C@@H](c4ccc(Cl)cc4)N(S(=O)(=O)c4ccccc4C)[C@H]3C[C@H]2c2ccc(Cl)cc2)cc1,-,-,-,-,-,-
COc1ccc(C2c3[nH]c4ccccc4c3CCN2C(=O)c2cc3ncccn3n2)c(F)c1 (stereo unspecified),-,-,25.8,-,-,-
Cc1cc(C)nc(N/N=C/c2cn[nH]c2-c2ccc(F)cc2)n1,-,-,-,-,-,18.2
COCCN1C(=O)c2ccccc2C1c1nnnn1Cc1ccccc1 (stereo unspecified),.,-,-,.,.,-
CN(Cc1ccccc1)c1nc2c(c(=O)n(C)c(=O)n2C)n1CCCc1ccccc1,-,-,-,34,-,-
O=C(NC1CCCC1)c1cc(-c2ccc(Cl)cc2)on1,-,-,-,26,-,-
Cn1c(N)c(C(=O)CSc2nnnn2-c2ccccc2)c(=O)n(C)c1=O,-,-,-,-,-,-
CCSc1nc2sc3c(c2c(=O)n1-c1ccccc1)CCN(C)C3,-,-,-,-,-,-
COc1ccc(/C=C2\CN(Cc3ccccc3)C/C(=C\c3ccc(OC)c(O)c3)C2=O)cc1O,-,-,-,28,-,-
COc1ccc(F)cc1S(=O)(=O)NC1CC(C)(C)NC(C)(C)C1,-,-,28,-,-,-
C[C@H](CO)N1C[C@H](C)[C@@H](CN(C)S(=O)(=O)c2cn(C)cn2)Oc2ncc(Br)cc2C1=O,-,-,-,-,-,-
CCOC(=O)C1CCCN(C(=O)c2cc(Cl)ccc2Cl)C1 (stereo unspecified),19,-,-,-,-,-
CC1CCN(S(=O)(=O)c2ccc(NC(=O)CN3CCCC(C)C3)cc2)CC1 (stereo unspecified),-,-,-,-,-,-
COc1ccc(S(=O)(=O)N(C)C[C@@H]2Oc3cc(C#CC4CCCCC4)ccc3S(=O)(=O)N([C@@H](C)CO)C[C@@H]2C)cc1,-,-,-,-,-,-
O=C1CN(CC(=O)Nc2ccc(SC(F)F)cc2)CCN1,-,-,27.0,-,-,-
COc1ccc(CNC[C@H]2O[C@@H](n3ccc(=O)[nH]c3=O)[C@H](O)[C@@H]2O)cc1,-,-,-,-,-,-
Cc1nn(-c2ccccc2)c(C)c1NC(=O)COc1cc(F)ccc1[N+](=O)[O-],-,-,-,-,-,17.7
COc1cc2c(cc1OC)C(C)N(CC(=O)Nc1ccc(S(=O)(=O)N3CCCC3)cc1)CC2 (stereo unspecified),-,-,-,57.7,-,-
Cc1sc2ncnc(N3CCC(C(=O)NNC(=O)COc4ccccc4F)CC3)c2c1C,-,-,-,-,-,-
O=C(NCCCCCCCN1CCCCCCC1)C(C1CCCCC1)C1CCCCC1,-,-,-,57,-,-
SMILES,M1 ag,CHO-K1 Ca PAM,CHO-K1 Ca antag,M1 antag,M1 PAM,M1 ag parental
CC(O)CSc1nc2c(c(=O)n(C)c(=O)n2C)n1CCCc1ccccc1 (stereo unspecified),-,-,-,-,24,-
CC(=O)c1c(C)[nH]c(C(=O)CSc2ccc(F)cc2)c1C,-,-,-,33,-,15
COC(=O)Cn1c(=NC(=O)C(C)C)sc2c(C)cc(C)cc21,-,-,29.9,-,-,-
CCOc1cccc(-c2c(C(=O)N/N=C/c3ccncc3)nnn2-c2nonc2N)c1,-,-,-,-,-,-
O=C(Nc1ccc2c(c1)OCCO2)C1c2ccccc2OCC(=O)N1CCCN1CCOCC1 (stereo unspecified),.,-,-,.,.,-
CC(=O)c1ccc(S(=O)(=O)NCc2ccc(C(=O)NCC(c3ccccc3)N(C)C)cc2)cc1 (stereo unspecified),-,-,-,25.0,-,-
COC(=O)[C@H]1C[C@@]2(O)CN(S(=O)(=O)c3ccc(C)cc3)C[C@@]2(OC(=O)NC2CCCC2)C[C@H]1C(=O)OC,-,-,-,-,-,-
COc1cccc(Nc2ncnc3ccc(Br)cc23)c1,-,-,-,-,-,-
OCC1(Cc2ccc(Cl)cc2)CCN(Cc2ccccc2F)CC1,-,-,-,-,-,-
Cn1nc(C(F)(F)F)c(/C=N/OC(=O)c2ccccc2)c1SCc1ccccc1Cl,-,-,-,41,-,-
O=C(NCCN1CCOCC1)c1ccc2c(c1)N(Cc1ccccc1F)C(=O)CS2,-,-,-,59,-,-
C[C@H](CO)N1C[C@H](C)[C@@H](CN(C)S(=O)(=O)c2ccccc2)Oc2ccc(NC(=O)Cn3cnnn3)cc2C1=O,-,-,-,34,-,-
CC(=O)Cn1c(N2CCC(Cc3ccccc3)CC2)nc2c1c(=O)[nH]c(=O)n2C,-,-,-,-,21.5,-
O=C(COC(=O)c1cnccn1)Nc1ccc(Cl)cn1,-,-,27.4,-,-,-
C[C@H](CO)N1C[C@H](C)[C@@H](CN(C)S(=O)(=O)c2ccccc2)Oc2ccc(NC(=O)CCN3CCOCC3)cc2C1=O,-,-,-,35,-,-
C[C@@H]1CCCCCCCCC(=O)OCCN[C@H](C)CCCCCCCCC(=O)OCCN[C@H](C)CCCCCCCCC(=O)OCCN1,-,-,-,47.0,-,-
COc1ccc(NC(=O)CNC(=O)c2nn(-c3ccc(OC)c(OC)c3)c(=O)c3ccccc23)c(OC)c1,-,-,-,-,-,-
O=S(=O)(c1ccc(NC(=S)NCc2cccnc2)cc1)N1CCCCC1,-,-,-,44.0,-,-
CCN(CC)CCN(C)Cc1nc(C(c2ccccc2)c2ccccc2)no1,-,-,-,75,-,-
O=C1C(=Cc2ccccc2O)SC(=S)N1CCCN1CCOCC1,-,-,-,-,-,-
COc1ccc(C(CNc2ncnc3sccc23)N(C)C)cc1OC (stereo unspecified),-,-,-,-,-,-
C[C@H]1CN([C@@H](C)CO)C(=O)c2cc(Br)cnc2O[C@H]1CN(C)S(=O)(=O)c1ccccc1F,-,-,-,-,-,-
O=C1C(F)=CC(COC(c2ccccc2)(c2ccccc2)c2ccccc2)OC1n1cc(F)c(=O)[nH]c1=O (stereo unspecified),-,-,-,-,-,-
CCOc1ccccc1N(CC(=O)N1CCC(C)CC1)S(=O)(=O)c1ccc(C)cc1,-,-,-,31.8,-,-
CCCC(O)(c1ccccc1)C(CN1CCOCC1)c1ccccc1 (stereo unspecified),-,-,-,-,-,-
CC(C)CCNC(=S)Nc1ccc([N+](=O)[O-])cc1,-,-,28.9,-,-,-

# Screening results as filed in PubChem BioAssay.
